Sampled rows, rich in hits. Any-hit rate of the full collection: about 4.1%.
PfHsp90 set2 = reduces growth (ATP signal) of yeast expressing P. falciparum Hsp90. S. cerevisiae expressing PfHsp90, BacTiter-Glo ATP, 48 h; yeast lacking PDR1 and PDR3 efflux regulators. inhibition, % at 9.4 µM. hit rate 0.32% among 310,000. AID 504621;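 active = every replicate shows inhibition above about 80%, whatever the replicate mean, limit read from the data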;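 note: 0% = DMSO neutral controls and 100% = 20 µM radicicol positive controls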
NALP3 yeast inh = inhibitors of NALP3 inflammasome in yeast | Yeast reconstituted NLRP3/ASC/caspase-1, beta-gal luminescence, 24 h | inhibition, % at 10 µM | hit rate 0.39% among 330,000 | AID 2825;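 active = inhibition of 50% or more; inactive = inhibition below 50%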;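 note: plate controls were induced DMSO wells for no effect and uninduced yeast grown without galactose for full effect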
tim10-1 inh = growth inhibitors of tim10-1 mutant yeast. S. cerevisiae tim10-1 ts strain growth, BacTiter-Glo, 24 h. inhibition, % at 20 µM. hit rate 2.2% among 330,000;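 active = inhibition of at least 40%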;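 note: mutant grown at 25 °C; 0% = DMSO wells with yeast and 100% = wells holding no yeast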
NALP1 inh = NALP1 inhibition | inhibition, % at 10 µM | S. cerevisiae NALP1/ASC/caspase-1 growth, X-gal OD620, 72 h | hit rate 0.61% among 280,000; in the data active = inhibition mostly above about 24%, no sharp cut-off; inactive = mostly below about 32%
TIM10 inh = growth inhibitors of TIM10 yeast strain; hit rate 1.4% among 330,000; S. cerevisiae TIM10 strain growth, BacTiter-Glo luminescence, 24 h; inhibition, % at 10 µM;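 active = inhibition of 40% or more at the single tested concentration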;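 note: wild-type TIM10 isogenic control strain grown at permissive 25 °C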
tim23-1 inh = growth inhibitors of tim23-1 mutant yeast | S. cerevisiae tim23-1 growth, BacTiter-Glo luminescence, 24 h | inhibition, % at 20 µM | hit rate 1.3% among 330,000 | AID 463212;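 active = growth inhibition of the mutant yeast at or above 50%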;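 note: temperature-sensitive mutant grown at 25 °C; plate controls were DMSO-treated mutant yeast for no effect and medium wells lacking yeast for full effect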
tim10-1 confirm = confirmation of tim10-1 mutant yeast growth inhibitors; hit rate 56% among 7,400; inhibition, % at 20 µM; S. cerevisiae tim10-1 ts strain growth, BacTiter-Glo, 24 h; shares compounds with tim10-1 inh;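 active = inhibition of yeast growth at or above a set limit in either of two repeat tests at 20 µM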;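 note: tim10-1 mutant grown at permissive 25 °C to find synthetic lethal compounds; 0% = DMSO yeast wells and 100% = medium wells without yeast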
The depositor's hits bear a star; nt = no result shown.

SMILES | PfHsp90 set2 | NALP3 yeast inh | tim10-1 inh | NALP1 inh | TIM10 inh | tim23-1 inh | tim10-1 confirm
O=S(=O)(NCCCN1CCOCC1)c1ccc(Cl)s1 | -5.3 | 7.4 | -19.3 | 8.7 | 1.5 | 0.1 | nt
Cc1ccc(S(=O)(=O)N(Cc2cccc(F)c2)C(=O)N2CCN(C)CC2)cc1 | -10.2 | 3.3 | 8.1 | nt | 1.3 | 2.9 | nt
Nc1nonc1-n1nnc(C(=O)N/N=C/c2ccccc2F)c1CN1CCc2ccccc21 | 3.8 | 17.9 | 46.0* | 13.0 | -5.2 | 33.4 | 16.4
O=C(c1ccc(OC2CCN(CCc3ccccc3)CC2)cc1)N1CCC[C@H]1CO | -1.4 | 12.4 | -14.0 | 30.0 | -2.2 | 2.0 | nt
COc1ccc(Cl)cc1NC(=O)CN(C)C(=O)C12CC3CC(CC(Cl)(C3)C1)C2 | 1.4 | 5.9 | 43.0* | 6.7 | 26.5 | 49.6 | 34.2*
O=C(O)c1ccc(C=NNC(=O)c2cccc3ccccc23)cc1 | -45.9 | nt | nt | nt | nt | nt | nt
Cc1ccc(C)c(N2C(=O)CC(Cc3ccc(Br)cc3)C2=O)c1 (stereo not drawn) | 8.4 | 9.6 | 14.7 | 27.0 | 7.7 | 1.6 | nt
O=C(/C=C1\NC2(CCCC2)Cc2ccccc21)C(=O)N/N=C/c1ccccc1O | 0.3 | 16.7 | 32.8 | 22.1 | 22.7 | 47.7 | nt
N#Cc1c(-c2ccc(F)cc2)noc1N | 13.9 | 10.9 | 32.1 | 0.6 | 26.2 | 19.8 | nt
COc1ccc(N2C(=O)CC(Sc3nccc(C)n3)C2=O)cc1 (stereo not drawn) | 24.8 | 8.1 | 14.4 | -1.9 | 9.1 | 20.2 | nt
Cc1occc1-c1nnc(SCC(=O)Nc2ccccc2N2CCCCC2)n1C | -1.6 | 4.8 | 46.7* | 14.5 | 17.8 | 30.4 | 24.9
O=C(N(Cc1ccccc1)c1ccccn1)C12CC3CC(CC(C3)C1)C2 | nt | -7.6 | 35.5 | 11.0 | 35.4 | 38.4 | nt
Brc1ccc(N=NNc2ccccc2)cc1 | -9.8 | 22.8 | 31.4 | 5.7 | 14.8 | 32.6 | nt
CCc1cc2c3c(c(=O)oc2cc1O)CCCC3 | -15.3 | 23.9 | 40.6* | -0.9 | 39.1 | 38.6 | 11.7
CCOC(=O)c1c(NC(=O)CN2C(=O)NC(C)(c3ccc(OC(F)F)cc3)C2=O)sc(C)c1C (stereo not drawn) | 2.4 | 20.8 | 42.7* | 19.8 | 18.4 | 21.6 | 27.4
C=CC[n+]1c(/C=C/c2ccc(OC(C)=O)c(OC)c2)ccc2ccccc21 | 18.7 | 24.9 | 56.9* | 17.6 | 20.8 | 33.7 | 38.2*
N/C(=N\OC(=O)c1cccc(Cn2cc(C(F)(F)F)ccc2=O)c1)c1ccccc1 | 27.3 | 21.4 | 44.1* | 15.0 | 21.6 | 0.6 | 51.9*
CCN(CC)c1ccc(Nc2nc(-c3cccnc3)cs2)cc1 | 8.5 | 34.0 | 49.3* | 26.5 | 2.0 | 29.5 | 33.3*
O=C(c1ccc(Cn2cc(Cl)cn2)cc1)N1CCN(c2ccccc2)CC1 | 29.1 | 20.6 | 33.7 | 1.8 | 13.3 | 31.5 | nt
Cc1nc(N)sc1-c1csc(Nc2cccc(O)c2)n1 | -5.8 | -3.5 | -0.8 | -4.5 | -1.1 | 6.7 | nt
COc1ccc(CNC(=O)CSCc2cnn(-c3ccccc3)c2-n2cccc2)cc1 | nt | -8.5 | 43.8* | 10.1 | -2.7 | 13.8 | 16.1
O=c1[nH]cc(O)c(=O)[nH]1 | -11.7 | 12.9 | -2.9 | 9.1 | -12.4 | -7.6 | nt
CCOc1ccccc1N1CCN(C(=S)NCc2ccccc2)CC1 | 3.5 | 7.3 | 43.8* | -7.7 | 13.5 | 35.9 | 19.1
O=C(O)CN1C(=O)/C(=C\c2cc(Br)ccc2OCc2ccccc2Cl)SC1=S | -1.2 | 6.2 | 16.7 | -7.3 | 24.7 | 33.4 | nt
CCc1ccc(NC(=O)CSc2nnc(CNC(=O)c3ccc(OC)cc3)o2)cc1 | -10.9 | 5.7 | 14.4 | 4.7 | -0.2 | 9.8 | nt
SMILES | PfHsp90 set2 | NALP3 yeast inh | tim10-1 inh | NALP1 inh | TIM10 inh | tim23-1 inh | tim10-1 confirm
COc1ccc(NC(=O)CSc2nnc(N)s2)cc1S(=O)(=O)N1CCCCC1 | 17.4 | 27.2 | -12.4 | nt | 0.1 | -10.2 | nt
O=C(C1CCN(S(=O)(=O)c2cccc3cccnc23)CC1)N1CC=C(c2ccccc2)CC1 | nt | 4.9 | 43.3* | -3.5 | 27.9 | 29.4 | 17.1
Cc1nn(-c2ccccc2)c(C)c1NC(=O)COC(=O)Cc1cccc(C(F)(F)F)c1 | 16.8 | 3.9 | 16.6 | nt | 11.0 | 19.9 | nt
O=C(CCS(=O)(=O)Cc1ccccc1)N1CCc2ccccc2C1 | 16.4 | 17.5 | 47.1* | 6.8 | 27.6 | 46.0 | 40.0*
CCn1cnnc1SCC(=O)NCC1COc2ccccc2O1 (stereo not drawn) | -19.3 | 14.2 | 16.2 | nt | -4.2 | 13.9 | nt
O=C(Nc1ccc(N2CCOCC2)c(Cl)c1)c1c(F)c(F)c(F)c(F)c1F | -40.5 | -95.0 | 50.2* | 17.9 | 32.5 | 24.3 | 39.8*
C=CCNC(=S)N/N=C(\C)c1ccc(OC)cc1 | -6.7 | 1.0 | 41.0* | 12.5 | 20.3 | 6.7 | 13.6
CCc1ccc2nc3nc(C)cc(C)c3c(N)c2c1 | -2.6 | 10.0 | 46.6* | 12.4 | 36.1 | 8.0 | 40.8*
Cc1ccc(NCCC(=O)c2cccc([N+](=O)[O-])c2)c(C)c1 | -1.6 | 14.5 | 37.3 | 19.4 | -4.1 | 23.0 | nt
CC(C)(C)c1ccc(OCCOc2ccc(C(C)(C)C)cc2NC=O)c(NC=O)c1 | -18.0 | 5.0 | 46.9* | 16.9 | 21.6 | 43.4 | 20.2
Cc1nnc(SC2CC(=O)N(c3ccccc3)C2=O)s1 (stereo not drawn) | 11.8 | 16.3 | 46.9* | 34.4 | 17.7 | 22.8 | 37.9*
Clc1nc(-c2ccccc2)cc(-c2ccccc2)n1 | -26.2 | 22.1 | 43.0* | 5.1 | 25.4 | 34.3 | 27.1
C/C(=N\NC(=O)Cc1csc(N2CCOCC2)n1)c1ccc(Cl)c(Cl)c1 | 5.7 | 9.8 | 41.3* | -6.1 | 38.7 | 17.5 | 18.6
COc1ccc(NC(=O)C2CCN(c3cc(C)nc(-c4ccccc4)n3)CC2)cc1 | 14.3 | 19.5 | 43.3* | 44.3 | 22.4 | 38.2 | 29.6
CC1=NOC(=O)/C1=C/c1ccc2c(c1)OCO2 | -24.9 | -9.0 | -8.2 | 10.5 | -1.8 | 23.4 | nt
CCOc1ccc(OCCC(=O)OCC(=O)Nc2cc(OCC)c(N3CCOCC3)cc2OCC)cc1 | 8.0 | 19.3 | 45.7* | nt | 28.1 | 48.6 | 30.8
O=C(Nc1ccccc1N1CCOCC1)c1ccc2ccccc2n1 | nt | 19.0 | 40.9* | 1.6 | 15.3 | 25.6 | 26.6
Cc1cccc(/C=C2\Sc3ccc(C(=O)N4CCCCC4)cc3N(C)C2=O)c1 | 12.3 | 12.5 | 45.4* | 19.5 | 0.3 | 33.4 | -2.1
CCn1c2ccccc2c2nnc(SCc3ccccc3)nc21 | -14.4 | 17.7 | 44.0* | 30.8 | 8.7 | 36.5 | 26.7
COc1ccccc1CNCc1cccc(Oc2ccccc2)c1 | -7.0 | -4.4 | -4.2 | 17.8 | 11.1 | 0.5 | nt
CC(C)(C)C1C=C(Sc2ccccc2)C(=O)O1 (stereo not drawn) | 6.7 | -16.3 | 43.5* | 9.7 | 10.0 | 45.2 | 34.9*
C[C@@]12C(=O)Nc3ccccc3C(=O)N1[C@H]1c3cc(Br)ccc3OC[C@@H]1[C@@H]2c1ccccc1 | -22.6 | 17.1 | 33.6 | nt | 6.1 | 49.0 | nt
